Source: PubChem BioAssay (EPA / NIEHS)
Calls of active or inactive are those of the source. Rule for the calls: active = hit-call score of the fitted dose curve at least 0.9, where 1 is the maximum; inactive = score below 0.9.

Tests used:
Details in all cases: mRNA level, 48 h; actives raise or lower the signal
[1] = read-out: growth arrest and DNA damage 45 (GADD45A), GADD45A (gene 1647); test: LTEA_HepaRG_GADD45A: Life Technologies and Expression Analysis (LTEA) Assay for growth arrest and DNA damage 45 (GADD45A) using HepaRG (AID 2283458)
How it was run: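 Differentiated HepaRG cells exposed 48 h in serum-free induction medium to 8 concentrations, top 100 uM in half-log steps, 0.5% DMSO. GADD45A mRNA quantified by qRT-PCR, normalized to ACTB, GAPDH and POLR2A; bidirectional fit versus DMSO.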

[2] = read-out: Forkhead box O3 (FOXO3), FOXO3 (gene 2309); test: LTEA_HepaRG_FOXO3: Life Technologies and Expression Analysis (LTEA) Assay for Forkhead box O3 (FOXO3) using HepaRG (AID 2283459)
How it was run: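 Differentiated human HepaRG cells, 48 h post-plating, exposed in duplicate for 48 h in serum-free induction medium; 8-point half-log series from 100 uM in 0.5% DMSO. FOXO3 mRNA by TaqMan qRT-PCR, normalized to ACTB/GAPDH/POLR2A; bidirectional fit versus DMSO.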

[3] = read-out: ABC Transporter (ABCB1), ABCB1 (gene 5243); test: LTEA_HepaRG_ABCB1: Life Technologies and Expression Analysis (LTEA) Assay for ABC Transporter (ABCB1) using HepaRG (AID 2283460)
How it was run: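 HepaRG cells exposed in duplicate for 48 h in serum-free induction medium to eight half-log concentrations up to 100 uM in 0.5% DMSO. ABCB1 mRNA quantified by qRT-PCR, normalised to ACTB, GAPDH and POLR2A; fitted bidirectionally versus DMSO.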

[4] = read-out: growth arrest and DNA damage 45 (GADD45B), GADD45B (gene 4616); test: LTEA_HepaRG_GADD45B: Life Technologies and Expression Analysis (LTEA) Assay for growth arrest and DNA damage 45 (GADD45B) using HepaRG (AID 2283461)
How it was run: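 Transcript level quantified by Fluidigm TaqMan qRT-PCR with three housekeeping genes for normalization, analyzed for up- or down-regulation against 0.5% DMSO. HepaRG cultures dosed 48 h at eight half-log concentrations up to 100 uM, duplicates.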

[5] = read-out: ABC Transporter (ABCC3), ABCC3 (gene 8714); test: LTEA_HepaRG_ABCC3: Life Technologies and Expression Analysis (LTEA) Assay for ABC Transporter (ABCC3) using HepaRG (AID 2283462)
How it was run: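 Transcript level by TaqMan qRT-PCR, normalised to three housekeeping genes, fitted in both directions relative to vehicle. Chemicals tested in duplicate at eight half-log concentrations up to 100 uM for 48 h on HepaRG cells (0.5% DMSO).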

[6] = read-out: ABC Transporter (ABCB11), ABCB11 (gene 8647); test: LTEA_HepaRG_ABCB11: Life Technologies and Expression Analysis (LTEA) Assay for ABC Transporter (ABCB11) using HepaRG (AID 2283463)
How it was run: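 Differentiated human HepaRG cells in serum-free induction medium, dosed in duplicate for 48 h. Eight-point half-log series from 100 uM in 0.5% DMSO; ABCB11 mRNA by qRT-PCR, normalized to ACTB, GAPDH, POLR2A, fitted bidirectionally versus DMSO.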

[7] = read-out: ABC Transporter (ABCC2), ABCC2 (gene 1244); test: LTEA_HepaRG_ABCC2: Life Technologies and Expression Analysis (LTEA) Assay for ABC Transporter (ABCC2) using HepaRG (AID 2283464)
How it was run: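 Endpoint is ABCC2 transcript level from qRT-PCR, normalized to three housekeeping genes and fitted bidirectionally relative to DMSO. Human HepaRG cells received test chemical for 48 h at up to 100 uM (8 points, half-log steps, 0.5% DMSO), duplicate wells.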

[8] = read-out: Broad substrate specificity ATP-binding cassette transporter ABCG2 (Homo sapiens) (UniProt Q9UNQ0); test: LTEA_HepaRG_ABCG2: Life Technologies and Expression Analysis (LTEA) Assay for ABC Transporter (ABCG2) using HepaRG (AID 2283465)
How it was run: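 Differentiated HepaRG cells were exposed for 48 h in serum-free induction medium to 8 half-log concentrations, top 100 uM, in 0.5% DMSO. ABCG2 mRNA was measured by qRT-PCR, normalized to ACTB, GAPDH and POLR2A, with bidirectional fitting versus DMSO.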

[9] = read-out: ATP-citrate lyase (ACLY), ACLY (gene 47); test: LTEA_HepaRG_ACLY: Life Technologies and Expression Analysis (LTEA) Assay for ATP-citrate lyase (ACLY) using HepaRG (AID 2283466)
How it was run: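 Differentiated HepaRG cells exposed 48 h in serum-free induction medium to eight half-log concentrations up to 100 uM in 0.5% DMSO, duplicates. Transcript measured by Fluidigm TaqMan qRT-PCR, normalized to ACTB, GAPDH, POLR2A; bidirectional fit versus DMSO.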

[10] = read-out: Peroxisomal acyl-coenzyme A oxidase 1 (ACOX1) gene, ACOX1 (gene 51); test: LTEA_HepaRG_ACOX1: Life Technologies and Expression Analysis (LTEA) Assay for Peroxisomal acyl-coenzyme A oxidase 1 (ACOX1) gene using HepaRG (AID 2283467)
How it was run: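 HepaRG cells, plated 48 h then switched to serum-free induction medium, were exposed in duplicate for 48 h to 8-point half-log concentrations up to 100 uM in 0.5% DMSO. ACOX1 mRNA was measured by qRT-PCR, normalized to ACTB/GAPDH/POLR2A, and fitted bidirectionally versus DMSO.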

Measured: AC50

Broad substrate specificity ATP-binding cassette transporter ABCG2 (Homo sapiens), sequence (Q9UNQ0 whole entry, looked up): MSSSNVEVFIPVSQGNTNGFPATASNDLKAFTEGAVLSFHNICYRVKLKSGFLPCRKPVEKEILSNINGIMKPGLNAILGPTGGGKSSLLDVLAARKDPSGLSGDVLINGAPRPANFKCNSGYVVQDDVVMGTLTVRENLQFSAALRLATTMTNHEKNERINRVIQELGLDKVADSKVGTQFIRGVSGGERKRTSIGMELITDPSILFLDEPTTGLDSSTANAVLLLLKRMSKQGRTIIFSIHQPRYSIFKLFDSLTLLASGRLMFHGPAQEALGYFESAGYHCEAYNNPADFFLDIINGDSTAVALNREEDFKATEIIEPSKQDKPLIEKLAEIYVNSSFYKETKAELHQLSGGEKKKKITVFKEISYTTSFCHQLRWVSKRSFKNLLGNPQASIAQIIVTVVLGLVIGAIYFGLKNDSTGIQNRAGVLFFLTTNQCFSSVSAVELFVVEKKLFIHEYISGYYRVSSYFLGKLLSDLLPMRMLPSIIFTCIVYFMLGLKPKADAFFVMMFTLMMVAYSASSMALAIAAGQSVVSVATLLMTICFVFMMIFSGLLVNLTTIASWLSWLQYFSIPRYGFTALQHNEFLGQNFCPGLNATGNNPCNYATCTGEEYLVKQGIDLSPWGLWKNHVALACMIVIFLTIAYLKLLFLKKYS

CC1(C)C(C=C(Cl)Cl)C1C(=O)OCc1cccc(Oc2ccccc2)c1 (centres undefined)
inactive: [1] | [2] | [3] | [4] | [5] | [6] | [7] | [8] | [9] | [10]

N#CSCSc1nc2ccccc2s1
inactive: [1] | [2] | [3] | [4] | [5] | [7] | [8] | [9] | [10]
active: [6] 63.3 µM

N[C@@H](Cc1cc(I)c(Oc2ccc(O)c(I)c2)c(I)c1)C(=O)O
active: [3] 73.3 µM | [4] 7.94 µM | [6] 7.94 µM | [7] 7.94 µM | [8] 70.5 µM | [10] 7.94 µM
inactive: [1] | [2] | [5] | [9]

CCN(CC)C(=O)c1cccc(C)c1
inactive: [1] | [2] | [3] | [4] | [5] | [6] | [8] | [9] | [10]
active: [7] 21.5 µM

CCCCOC(=O)[C@@H](C)Oc1ccc(Oc2ccc(C(F)(F)F)cn2)cc1
active: [6] 20.6 µM
inactive: [1] | [2] | [3] | [4] | [5] | [7] | [8] | [9] | [10]

O=C(c1ccc(O)cc1O)c1ccc(O)cc1O
inactive: [1] | [2] | [3] | [4] | [5] | [6] | [7] | [8] | [9] | [10]

CC(C)CCCCCCc1ccc(O)cc1
inactive: [1] | [2] | [3] | [4] | [5] | [6] | [7] | [8] | [10]

CCSC(=O)N(CC(C)C)CC(C)C
inactive: [1] | [2] | [3] | [4] | [5] | [6] | [7] | [8] | [9] | [10]

CCN(Cc1c(F)cccc1Cl)c1c([N+](=O)[O-])cc(C(F)(F)F)cc1[N+](=O)[O-]
inactive: [1] | [2] | [3] | [5] | [6] | [9] | [10]
active: [4] 50 µM | [7] 50 µM | [8] 20.3 µM

CCOC(=O)COc1cc(-n2ncc(C(F)(F)F)c(C)c2=O)c(F)cc1Cl
inactive: [1] | [2] | [3] | [4] | [5] | [6] | [7] | [8] | [9] | [10]

CSC(=O)c1cccc2nnsc12
inactive: [1] | [2] | [3] | [4] | [5] | [6] | [7] | [8] | [9] | [10]

CCOC(=O)C(C)Oc1ccc(Oc2nc3ccc(Cl)cc3o2)cc1 (centres undefined)
inactive: [1] | [2] | [3] | [4] | [5] | [7] | [8] | [9] | [10]
active: [6] 9.92 µM

CCCOC(=O)NCCCN(C)C
inactive: [1] | [2] | [3] | [4] | [5] | [6] | [7] | [8] | [9] | [10]
